These results are taken from PubChem BioAssay (EPA / NIEHS).

“And” between values parts separate entries of the source, which are not always exact repeats. Identical values can stand only once. Inconclusive results are not listed. More than one record can exist for a structure, and the calls need not agree. The source made the active and inactive calls. Rule for the calls, unless noted: active = hit-call score of the fitted dose curve at least 0.9, where 1 is the maximum; inactive = score below 0.9.

The nature of assay [1]: ATG_Sox_CIS: Attagene CIS-FACTORIAL HepG2 Assay for human SRY-box transcription factor (SOX) (AID 2282960). The conditions noted are these: HepG2 Attagene cis-factorial SOX reporter, mRNA; actives raise or lower the signal. The method in brief: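 HepG2, cis reporter units, 24 h exposure. Reporter mRNA: RT-PCR → FAM labelling → HpaI → CE fluorescence. Bidirectional fit vs DMSO.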

Assay [2] deals with Transcription factor Sp1 (Homo sapiens) (UniProt P08047). The experiment in a line: ATG_Sp1_CIS: Attagene CIS-FACTORIAL HepG2 Assay for human Specificity Protein 1 (Sp1) (AID 2282961). To be noted: HepG2 Sp1 cis-reporter transcription, actives raise or lower the signal. In short, it runs like this:
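Liver-derived HepG2 cells, cis-element reporter library, 24 h treatment; RNA isolated, cDNA amplified with reporter-specific primers, FAM-labeled fragments sized on capillary analyzer. DMSO baseline, bidirectional curve fit.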

A short description of assay [3]: ATG_SREBP_CIS: Attagene CIS-FACTORIAL HepG2 Assay for human Sterol Regulatory Element Binding (SREBP) (AID 2282962). The conditions noted are these: HepG2 Attagene cis-factorial SREBP reporter, mRNA; actives raise or lower the signal. In short, it runs like this:
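Readout: fluorescent reporter-transcript peaks resolved by capillary electrophoresis after RT-PCR. Cells were human HepG2 carrying transfected cis-promoter reporter constructs, dosed for 24 h. Gain or loss of signal was fitted against DMSO controls.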

Assay [4] addresses Signal transducer and activator of transcription 3 (Homo sapiens) (UniProt P40763). The experiment in a line: ATG_STAT3_CIS: Attagene CIS-FACTORIAL HepG2 Assay for human Signal Transducer and Activator of Transcription 3 (STAT3) (AID 2282963). The conditions noted are these: HepG2, Attagene cis-factorial STAT3 reporter transcription; actives raise or lower the signal. The method in brief: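 Readout: fluorescent reporter mRNA fragments resolved by capillary electrophoresis. Setup: HepG2 transfected with MRTUs reporting endogenous transcription-factor activity, dosed 24 h. Gain or loss of signal fitted bidirectionally against DMSO control.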

The nature of assay [5]: ATG_TA_CIS: Attagene CIS-FACTORIAL HepG2 Assay for human TA Basal Promoter (AID 2282964). The conditions noted are these: HepG2 Attagene CIS-factorial TA basal promoter reporter; actives raise or lower the signal. In short, it runs like this: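 Steps: transfect HepG2 with MRTUs; dose 24 h; isolate RNA, DNase-treat, reverse-transcribe; PCR and FAM-label reporter cDNA; digest with HpaI 2h at 37 C; run capillary electrophoresis. Activity fitted both directions against DMSO.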

A short description of assay [6]: ATG_TCF_b_cat_CIS: Attagene CIS-FACTORIAL HepG2 Assay for human T-Cell-Factor with beta-catenin (TCF/b-cat) (AID 2282965). To be noted: HepG2 TCF/beta-catenin cis-reporter transcription, actives raise or lower the signal. The method in brief:
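Cells of the HepG2 line carry transiently transfected reporter units whose promoters respond to endogenous factors. Twenty-four hours post-dosing, reporter mRNA induction is measured by fluorescent RT-PCR and capillary electrophoresis, with DMSO as baseline.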

Assay [7] is described as follows: ATG_TAL_CIS: Attagene CIS-FACTORIAL HepG2 Assay for human TAL Basal Promoter (AID 2282966).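 Note: background control endpoint measuring basal TAL promoter reporter mRNA not a specific factor.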 The conditions noted are these: HepG2 Attagene cis-factorial TAL promoter reporter; actives raise or lower the signal. In short, it runs like this: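 Transiently transfected HepG2 (cis-regulated reporter units), 24 h treatment, mRNA read by fluorescent CE after RT-PCR; bidirectional fit, DMSO baseline.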

Assay [8] can be described thus: ATG_TGFb_CIS: Attagene CIS-FACTORIAL HepG2 Assay for human Transforming Growth Factor (TGF) (AID 2282967). To be noted: HepG2 Attagene CIS TGFb reporter, mRNA transcription; actives raise or lower the signal. The method in brief: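 Cells were dosed for 24 hours, after which total RNA was reverse-transcribed and reporter sequences amplified, labeled and sized by capillary electrophoresis. Activity was fitted in both directions against DMSO.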

The nature of assay [9]: ATG_VDRE_CIS: Attagene CIS-FACTORIAL HepG2 Assay for human Vitamin D Receptor Element (VDRE) (AID 2282968). To be noted: HepG2 VDRE cis-reporter transcription, actives raise or lower the signal. The method in brief: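 Transient MRTU transfection of HepG2, 24 h compound exposure. Readout: reporter transcripts via RT-PCR and capillary electrophoresis, fluorescence. Bidirectional fit vs DMSO.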

Assay [10] concerns the target Nuclear receptor subfamily 1 group I member 3 (Homo sapiens) (UniProt Q14994). Description: ATG_CAR_TRANS: Attagene TRANS-FACTORIAL HepG2 Assay for human Constitutive Androstane Receptor (CAR) (AID 2282969; active = hit-call score of the fitted dose curve at least 0.9, where 1 is the maximum;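 note: activators raise reporter mRNA above DMSO so AC50 marks induction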). To be noted: HepG2 Attagene TRANS-FACTORIAL CAR reporter. The method in brief: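 Transiently transfected HepG2, multiplex TRANS reporters (CAR-Gal4 chimera driving GAL4-UAS reporter). 24 h dosing. Readout: reporter transcript by RT-PCR + capillary electrophoresis, fluorescence intensity; positive direction vs DMSO.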

Assay [11] addresses X-box-binding protein 1 (Homo sapiens) (UniProt P17861). Description: ATG_Xbp1_CIS: Attagene CIS-FACTORIAL HepG2 Assay for human X-box Binding Protein 1 (XBP1) (AID 2282972). The conditions noted are these: HepG2 XBP1 cis-element reporter, Attagene multiplex; actives raise or lower the signal. In short, it runs like this:
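Read-out: fluorescent reporter mRNA fragments resolved by capillary electrophoresis after RT-PCR. Human HepG2 liver cells carried transfected cis-promoter reporter units and were exposed to chemicals for 24 hours. Gain or loss of signal fitted relative to DMSO baseline.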

Assay [12] in a line: ATG_M_19_TRANS: Attagene TRANS-FACTORIAL HepG2 Assay for M19 Transcription Factor (Internal Marker) (AID 2282974; active = hit-call score of the fitted dose curve at least 0.9, where 1 is the maximum). To be noted: HepG2 Attagene TRANS-FACTORIAL M19 internal marker reporter. In short, it runs like this:
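Transfected HepG2 (GAL4-UAS MRTUs), 24 h compound, TriZol RNA, DNase-treated RT, reporter PCR, FAM label, HpaI digest, CE fluorescence; gain vs DMSO.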

Assay [13] can be described thus: ATG_GAL4_TRANS: Attagene TRANS-FACTORIAL HepG2 Assay for GAL4 (Internal Marker) (AID 2282976; active = hit-call score of the fitted dose curve at least 0.9, where 1 is the maximum). To be noted: HepG2 Attagene TRANS GAL4 internal marker reporter. In short, it runs like this:
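HepG2 cells transiently transfected with multiplexed GAL4-UAS reporter constructs were dosed for 24 h. Reporter mRNA was measured by RT-PCR, 6-FAM primer extension, HpaI digestion and capillary electrophoresis, and gain of signal was fitted relative to DMSO.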

For assay [14], the target named is Glucocorticoid receptor (Homo sapiens) (UniProt P04150). Description: ATG_GR_TRANS: Attagene TRANS-FACTORIAL HepG2 Assay for human Glucocorticoid Receptor (GR) (AID 2282978; active = hit-call score of the fitted dose curve at least 0.9, where 1 is the maximum;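 note: activators score as hits since higher reporter transcript over DMSO is fitted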). The conditions noted are these: HepG2 Attagene TRANS GR reporter, mRNA transcription. In short, it runs like this:
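After 24 h incubation with test chemical, transfected HepG2 cells were lysed for RNA; reporter cDNA was amplified, FAM-labelled, HpaI-digested and sized on a capillary analyser. Signal gain relative to DMSO was scored.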

In assay [15] the target is Oxysterols receptor LXR-beta (Homo sapiens) (UniProt P55055). Description: ATG_LXRb_TRANS: Attagene TRANS-FACTORIAL HepG2 Assay for human Liver X Receptor beta (LXRb) (AID 2282981; active = hit-call score of the fitted dose curve at least 0.9, where 1 is the maximum). The conditions noted are these: HepG2 Attagene TRANS GAL4-LXRb reporter, mRNA. The method in brief:
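Readout: fluorescent reporter mRNA fragments resolved by capillary electrophoresis after RT-PCR. System: transiently transfected human HepG2, exogenous LXRb-Gal4 chimera driving GAL4-UAS reporter, 24 h dosing. Activity fitted upward against DMSO baseline.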

In assay [16] the target is Steroid hormone receptor ERR1 (Homo sapiens) (UniProt P11474). The experiment in a line: ATG_ERRa_TRANS: Attagene TRANS-FACTORIAL HepG2 Assay for human Estrogen-Related Receptor alpha (ERRa) (AID 2282971; active = hit-call score of the fitted dose curve at least 0.9, where 1 is the maximum). The conditions noted are these: HepG2 Attagene TRANS reporter, ERRa transactivation. In short, it runs like this:
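HepG2 cells transiently transfected with multiplexed GAL4-UAS reporter units reading chimeric ERRa-Gal4 activity; 24 h compound exposure. Reporter mRNA measured by RT-PCR, 6-FAM labelling, HpaI digest and capillary electrophoresis; gain of signal fitted versus DMSO baseline.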

Assay [17] addresses Androgen receptor (Homo sapiens) (UniProt P10275). Description: ATG_AR_TRANS: Attagene TRANS-FACTORIAL HepG2 Assay for human Androgen Receptor (AR) (AID 2282973; active = hit-call score of the fitted dose curve at least 0.9, where 1 is the maximum). To be noted: HepG2 Attagene TRANS-FACTORIAL AR reporter transcription. The method in brief: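 HepG2 cells transiently transfected with multiplexed GAL4-UAS reporter units and chimeric NR-Gal4 fusion; 24 h compound exposure. Reporter mRNA measured by RT-PCR, 6-FAM labelling, HpaI digestion and capillary electrophoresis; gain-of-signal fitted relative to DMSO baseline.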

Assay [18] concerns the target Oxysterols receptor LXR-alpha (Homo sapiens) (UniProt Q13133). The experiment in a line: ATG_LXRa_TRANS: Attagene TRANS-FACTORIAL HepG2 Assay for human Liver X Receptor alpha (LXRa) (AID 2282980; active = hit-call score of the fitted dose curve at least 0.9, where 1 is the maximum). To be noted: HepG2 Attagene TRANS reporter, LXRa transactivation. The method in brief:
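HepG2 cells were transiently transfected with multiplexed reporter units driven by chimeric LXRa–GAL4 fusion proteins, then dosed for 24 h. Reporter mRNA was quantified by RT-PCR, fluorescent labelling and capillary electrophoresis; gain of signal fitted against DMSO baseline.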

Assay [19] has as its target Estrogen receptor (Homo sapiens) (UniProt P03372). Description: ATG_ERa_TRANS: Attagene TRANS-FACTORIAL HepG2 Assay for human Estrogen Receptor alpha (ERa) (AID 2282970; active = hit-call score of the fitted dose curve at least 0.9, where 1 is the maximum). To be noted: HepG2 Attagene TRANS ERa GAL4 reporter, mRNA. The method in brief:
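One of 30 multiplexed endpoints from a HepG2 TRANS system, this one reports ERa-Gal4-driven reporter mRNA. Transcripts were quantified 24 hours post-dosing by fluorescent RT-PCR and capillary electrophoresis, with activity scored as induction over DMSO.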

Sequence of Transcription factor Sp1 (Homo sapiens) (P08047 whole entry, looked up, the tested form may be a part): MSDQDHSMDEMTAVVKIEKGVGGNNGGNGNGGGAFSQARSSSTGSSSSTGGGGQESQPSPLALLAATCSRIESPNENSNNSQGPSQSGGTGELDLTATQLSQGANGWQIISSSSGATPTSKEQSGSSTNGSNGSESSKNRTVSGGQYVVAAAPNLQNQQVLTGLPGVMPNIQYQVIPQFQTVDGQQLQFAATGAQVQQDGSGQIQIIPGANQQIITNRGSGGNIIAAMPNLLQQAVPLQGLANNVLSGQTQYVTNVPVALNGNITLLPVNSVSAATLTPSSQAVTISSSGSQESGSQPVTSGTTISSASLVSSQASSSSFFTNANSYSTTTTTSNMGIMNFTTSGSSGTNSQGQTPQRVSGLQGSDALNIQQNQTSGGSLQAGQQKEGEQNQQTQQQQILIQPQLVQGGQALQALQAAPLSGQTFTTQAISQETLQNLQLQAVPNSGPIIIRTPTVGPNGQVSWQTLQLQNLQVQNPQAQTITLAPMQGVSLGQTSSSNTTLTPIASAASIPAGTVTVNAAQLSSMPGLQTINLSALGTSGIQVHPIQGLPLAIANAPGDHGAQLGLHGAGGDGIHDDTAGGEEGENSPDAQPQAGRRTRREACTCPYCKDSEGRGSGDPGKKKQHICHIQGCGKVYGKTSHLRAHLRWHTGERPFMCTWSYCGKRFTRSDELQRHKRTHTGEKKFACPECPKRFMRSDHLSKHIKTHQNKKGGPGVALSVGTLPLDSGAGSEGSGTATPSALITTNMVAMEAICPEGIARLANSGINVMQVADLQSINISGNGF
Sequence of Glucocorticoid receptor (Homo sapiens) (P04150 whole entry, looked up): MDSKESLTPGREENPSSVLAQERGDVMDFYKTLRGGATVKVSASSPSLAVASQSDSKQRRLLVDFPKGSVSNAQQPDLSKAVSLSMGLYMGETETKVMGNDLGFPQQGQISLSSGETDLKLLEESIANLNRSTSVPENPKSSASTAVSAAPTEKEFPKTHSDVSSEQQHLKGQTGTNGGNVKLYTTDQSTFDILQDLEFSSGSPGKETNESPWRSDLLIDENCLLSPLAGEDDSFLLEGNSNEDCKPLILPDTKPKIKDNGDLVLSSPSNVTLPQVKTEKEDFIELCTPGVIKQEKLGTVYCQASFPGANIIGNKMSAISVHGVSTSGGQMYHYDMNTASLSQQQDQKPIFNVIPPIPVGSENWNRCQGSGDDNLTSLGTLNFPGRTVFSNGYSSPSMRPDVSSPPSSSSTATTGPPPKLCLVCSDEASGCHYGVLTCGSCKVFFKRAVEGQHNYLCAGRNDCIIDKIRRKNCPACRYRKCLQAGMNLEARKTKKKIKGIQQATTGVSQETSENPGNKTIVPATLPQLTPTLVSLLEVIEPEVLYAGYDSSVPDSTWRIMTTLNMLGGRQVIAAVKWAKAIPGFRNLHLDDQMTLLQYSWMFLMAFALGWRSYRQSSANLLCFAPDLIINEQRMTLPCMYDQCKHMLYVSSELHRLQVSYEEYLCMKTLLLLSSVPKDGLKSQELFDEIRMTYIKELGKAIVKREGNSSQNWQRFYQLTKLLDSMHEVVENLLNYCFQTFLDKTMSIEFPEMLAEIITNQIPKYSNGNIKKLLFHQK
Sequence of Signal transducer and activator of transcription 3 (Homo sapiens) (P40763 whole entry, looked up, the tested form may be a part): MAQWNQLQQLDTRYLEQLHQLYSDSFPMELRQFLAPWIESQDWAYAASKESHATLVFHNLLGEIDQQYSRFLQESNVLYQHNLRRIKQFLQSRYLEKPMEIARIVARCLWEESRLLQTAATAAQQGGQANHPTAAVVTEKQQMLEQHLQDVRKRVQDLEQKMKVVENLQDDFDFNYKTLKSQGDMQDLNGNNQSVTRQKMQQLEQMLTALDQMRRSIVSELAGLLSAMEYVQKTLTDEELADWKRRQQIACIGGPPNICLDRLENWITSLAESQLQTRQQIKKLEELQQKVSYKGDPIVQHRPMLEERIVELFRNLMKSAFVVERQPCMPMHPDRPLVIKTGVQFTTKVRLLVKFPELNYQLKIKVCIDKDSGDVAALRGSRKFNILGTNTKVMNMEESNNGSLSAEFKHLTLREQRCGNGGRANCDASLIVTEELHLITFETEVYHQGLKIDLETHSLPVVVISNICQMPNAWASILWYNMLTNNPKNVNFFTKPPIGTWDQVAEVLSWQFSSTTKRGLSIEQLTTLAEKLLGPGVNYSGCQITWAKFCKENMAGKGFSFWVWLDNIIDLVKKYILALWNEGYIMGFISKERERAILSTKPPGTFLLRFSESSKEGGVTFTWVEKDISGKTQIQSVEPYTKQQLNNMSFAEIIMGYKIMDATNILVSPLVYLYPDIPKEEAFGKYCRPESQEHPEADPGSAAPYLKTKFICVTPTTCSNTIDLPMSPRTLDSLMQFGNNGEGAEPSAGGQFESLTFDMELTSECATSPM
Sequence of Nuclear receptor subfamily 1 group I member 3 (Homo sapiens) (Q14994 whole entry, looked up, the tested form may be a part): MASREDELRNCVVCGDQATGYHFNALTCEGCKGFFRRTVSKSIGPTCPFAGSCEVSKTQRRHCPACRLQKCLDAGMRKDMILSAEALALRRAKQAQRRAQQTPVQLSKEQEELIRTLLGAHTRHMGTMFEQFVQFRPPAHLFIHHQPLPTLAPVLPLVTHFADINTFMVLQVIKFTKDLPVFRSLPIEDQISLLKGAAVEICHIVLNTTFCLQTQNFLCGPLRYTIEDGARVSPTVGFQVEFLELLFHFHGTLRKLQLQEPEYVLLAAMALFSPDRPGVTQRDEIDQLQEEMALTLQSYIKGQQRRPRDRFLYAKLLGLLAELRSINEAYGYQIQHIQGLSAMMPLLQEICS
Sequence of Oxysterols receptor LXR-beta (Homo sapiens) (P55055 whole entry, looked up, the tested form may be a part): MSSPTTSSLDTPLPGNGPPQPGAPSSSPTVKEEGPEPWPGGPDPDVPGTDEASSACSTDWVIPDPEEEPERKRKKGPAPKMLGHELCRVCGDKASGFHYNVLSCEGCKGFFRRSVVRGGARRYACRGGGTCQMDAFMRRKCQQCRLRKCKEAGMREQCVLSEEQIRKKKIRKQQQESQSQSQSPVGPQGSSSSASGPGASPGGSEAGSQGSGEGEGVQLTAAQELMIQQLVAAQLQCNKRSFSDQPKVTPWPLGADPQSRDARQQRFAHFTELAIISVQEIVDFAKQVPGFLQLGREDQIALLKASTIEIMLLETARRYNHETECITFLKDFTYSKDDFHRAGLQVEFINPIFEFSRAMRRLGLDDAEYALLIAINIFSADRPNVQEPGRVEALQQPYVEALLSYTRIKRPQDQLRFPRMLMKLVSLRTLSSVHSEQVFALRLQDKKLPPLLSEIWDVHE
Sequence of Oxysterols receptor LXR-alpha (Homo sapiens) (Q13133 whole entry, looked up, the tested form may be a part): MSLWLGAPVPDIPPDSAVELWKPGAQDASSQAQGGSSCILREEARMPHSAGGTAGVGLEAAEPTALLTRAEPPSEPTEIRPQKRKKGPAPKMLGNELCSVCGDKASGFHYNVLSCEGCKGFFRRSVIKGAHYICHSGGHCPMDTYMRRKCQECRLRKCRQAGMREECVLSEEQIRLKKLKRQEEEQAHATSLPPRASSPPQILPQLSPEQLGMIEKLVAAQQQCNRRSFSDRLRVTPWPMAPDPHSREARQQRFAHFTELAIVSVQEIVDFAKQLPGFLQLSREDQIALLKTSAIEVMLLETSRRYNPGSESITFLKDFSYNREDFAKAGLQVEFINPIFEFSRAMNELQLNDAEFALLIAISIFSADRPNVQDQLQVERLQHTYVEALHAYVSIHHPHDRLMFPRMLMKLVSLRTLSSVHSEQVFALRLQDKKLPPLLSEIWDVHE
Sequence of X-box-binding protein 1 (Homo sapiens) (P17861 whole entry, looked up, the tested form may be a part): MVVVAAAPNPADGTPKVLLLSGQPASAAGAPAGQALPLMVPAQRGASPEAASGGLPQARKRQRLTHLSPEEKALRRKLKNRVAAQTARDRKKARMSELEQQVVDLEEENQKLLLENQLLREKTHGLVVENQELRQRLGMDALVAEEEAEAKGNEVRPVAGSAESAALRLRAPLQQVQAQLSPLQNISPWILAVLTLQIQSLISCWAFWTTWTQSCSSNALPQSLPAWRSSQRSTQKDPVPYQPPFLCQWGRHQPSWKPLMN
Sequence of Androgen receptor (Homo sapiens) (P10275 whole entry, looked up, the tested form may be a part): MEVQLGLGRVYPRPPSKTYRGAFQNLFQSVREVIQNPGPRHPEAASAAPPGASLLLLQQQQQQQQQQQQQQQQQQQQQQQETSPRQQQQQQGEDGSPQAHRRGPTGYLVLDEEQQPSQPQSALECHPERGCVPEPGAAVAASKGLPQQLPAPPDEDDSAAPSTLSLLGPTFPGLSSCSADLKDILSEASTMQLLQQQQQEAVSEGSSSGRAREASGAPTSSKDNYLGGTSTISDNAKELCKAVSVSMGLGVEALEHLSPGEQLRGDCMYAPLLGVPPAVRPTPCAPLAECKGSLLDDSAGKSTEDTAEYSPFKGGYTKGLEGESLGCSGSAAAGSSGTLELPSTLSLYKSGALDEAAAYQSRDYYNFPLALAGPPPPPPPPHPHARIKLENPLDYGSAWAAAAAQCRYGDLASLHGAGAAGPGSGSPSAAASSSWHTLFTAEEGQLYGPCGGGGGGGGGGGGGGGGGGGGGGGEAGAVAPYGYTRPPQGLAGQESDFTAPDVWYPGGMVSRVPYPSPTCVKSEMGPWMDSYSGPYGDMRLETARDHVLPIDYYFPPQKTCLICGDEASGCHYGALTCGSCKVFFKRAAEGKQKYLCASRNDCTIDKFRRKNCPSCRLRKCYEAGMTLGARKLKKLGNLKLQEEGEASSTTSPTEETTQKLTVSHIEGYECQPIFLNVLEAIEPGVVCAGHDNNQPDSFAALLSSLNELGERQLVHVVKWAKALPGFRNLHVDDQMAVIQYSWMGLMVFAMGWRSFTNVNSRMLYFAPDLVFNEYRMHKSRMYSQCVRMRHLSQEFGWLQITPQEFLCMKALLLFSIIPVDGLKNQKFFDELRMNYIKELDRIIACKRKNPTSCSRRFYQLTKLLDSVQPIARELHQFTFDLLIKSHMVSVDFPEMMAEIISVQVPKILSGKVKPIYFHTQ

In the case of `CN(C)N=O`, the outcome in assay [1], in assay [2], in assay [3], in assay [4], in [5] and in [6] was inactive. Further, the compound was called inactive in assay [7], in assay [8], in assay [9], in assay [10], in assay [11] and in assay [12]. The compound was classed as inactive in [13], in assay [14] and in assay [15].

Broadly, the AC50 is the concentration giving half of the maximal activity seen. As to `O=C1C2(Cl)C3(Cl)C4(Cl)C(Cl)(Cl)C5(Cl)C3(Cl)C1(Cl)C5(Cl)C24Cl` (centres undefined), the AC50 in assay [1] is 5.49 µM (active) and 15.5 µM (active); in [2], 5.85 µM (active); in assay [4] it was 5.58 µM (active); in assay [6], 17.7 µM (active); in assay [7], 20.3 µM (active); in assay [9], 13.1 µM (active). The AC50 in [11] is 15.9 µM (active). The result in assay [1], in assay [2], in assay [3], in assay [4], in assay [5] and in assay [6] was inactive. The call in [7], in assay [8], in [9], in [16], in assay [11] and in assay [17] was inactive. Also, the call in assay [12], in assay [13], in assay [14], in [18] and in assay [15] was inactive.

Turning to `O=C1C(Cl)=C(Cl)C(=O)c2ccccc21`, the result in assay [1], in [2], in assay [3], in [4], in [5] and in [6] was inactive. The result in assay [7], in assay [8], in assay [9], in assay [19], in assay [16] and in [11] was inactive. In addition, the call in assay [12], in assay [13], in assay [14] and in [18] was inactive.

`CC(C)(c1ccccc1)c1ccc(O)c(C(C)(C)c2ccccc2)c1`: the result in [1], in assay [4], in assay [5], in [6], in [7] and in [8] was inactive. Further, the outcome in assay [10], in assay [12] and in assay [18] was inactive. Besides, the half-maximal activity concentration (AC50) in [2] is 7.78 µM (active); in assay [3], 4.24 µM (active); in assay [9], 0.702 µM (active); in [19], 5.55 µM (active); in [11], 10.1 µM (active).
